High-throughput results from PubChem.
A selection: hits, their analogues and other compounds. The true share with any hit is near 10%.
GLS inhibitor – qHTS for Inhibitors of Glutaminase (GLS); actives 0.21% (n = 410,000); GLS enzymatic activity, qHTS titration; Potency, µM (highest dose often 45.5 µM), for inactives: at the top dose activity change, negative = inhibition, most hits filed as inhibitors; Glutaminase kidney isoform, mitochondrial (Homo sapiens), O94925; AID 624170, 2012; note: % is set by controls: 0 for no effect and ±100 for the full control effect
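hKGA; 45 mM KH2PO4 pH 8.2 + 0.02% Tween-20; cpd via pin tool; 1 mM Gln soln; GluOx/HRP/Amplex Red; RT 30 min; fluor. t0 & final.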
BAZ2B inh – qHTS Assay for Inhibitors of BAZ2B; Potency, µM (top dose mostly 114 µM), for inactives: at the highest dose activity change, negative = inhibition, most hits filed as inhibitors; actives 4.4% (n = 360,000); AID 504333, 2011; AlphaScreen BAZ2B-H3K14Ac peptide displacement; Bromodomain adjacent to zinc finger domain protein 2B (Homo sapiens), Q9UIF8; note: % is set by controls: 0 for no effect and ±100 for the full control effect; nearly all actives have a fitted effect of over 60% in size
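Compounds, titrated to a top concentration of 110 uM, were incubated 30 min at room temperature with preformed BAZ2B/acetyl-K14 H3 peptide complex (50 nM each). Proximity signal was measured by AlphaScreen after 20 min with beads.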
HP1b binding inh – HTS for Inhibitors of HP1-beta Chromodomain Interactions with Methylated Histone Tails; AlphaScreen HP1-beta / biotin-H3K9me3 peptide binding; actives 0.56% (n = 390,000); Potency, µM (doses to about 114 µM), for the others: at the highest dose activity change, negative = inhibition, hits mostly inhibitors; AID 540317, 2011; note: nearly all actives have a fitted effect of over 70% in size
Target sequence (P83916 whole entry, looked up): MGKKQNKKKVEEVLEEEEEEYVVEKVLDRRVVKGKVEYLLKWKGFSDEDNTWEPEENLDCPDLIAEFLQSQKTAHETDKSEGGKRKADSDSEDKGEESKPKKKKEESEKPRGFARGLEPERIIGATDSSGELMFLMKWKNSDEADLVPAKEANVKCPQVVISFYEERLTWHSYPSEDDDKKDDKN
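AlphaScreen: HP1-beta (50 nM) preformed 30 min with biotin-H3(1-18)K9me3 peptide (50 nM) in PBS pH 7.4, 0.01% Tween-20. Compound added for 30 min at RT, then streptavidin donor/nickel chelate acceptor beads (10 ug/mL) for 30 min.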
JMJD2A Tudor inh – qHTS Assay for Inhibitors of JMJD2A-Tudor Domain; Lysine-specific demethylase 4A (Homo sapiens), O75164; AlphaScreen JMJD2A-Tudor / H3K4me3 peptide binding; Potency, µM (top dose mostly 114 µM), inactives show top-dose activity change, negative = inhibition, actives largely listed as inhibitors; actives 4.4% (n = 390,000); AID 504339, 2011; note: % is set by controls: 0 for no effect and ±100 for the full control effect; nearly all actives have a fitted effect of over 50% in size
G9a inh – qHTS Assay for Inhibitors of Histone Lysine Methyltransferase G9a; G9a H3K9 monomethylation, AlphaScreen, 2 h; Histone-lysine N-methyltransferase EHMT2 (Homo sapiens), Q96KQ7; actives 8.8% (n = 350,000); Potency, µM (series often up to 102 µM), for the others: at the top dose activity, negative = inhibition, most hits filed as inhibitors; note: % is set by controls: 0 for no effect and ±100 for the full control effect; nearly all actives have a fitted effect of over 75% in size
Target sequence (Q96KQ7 913-1193 limits assumed): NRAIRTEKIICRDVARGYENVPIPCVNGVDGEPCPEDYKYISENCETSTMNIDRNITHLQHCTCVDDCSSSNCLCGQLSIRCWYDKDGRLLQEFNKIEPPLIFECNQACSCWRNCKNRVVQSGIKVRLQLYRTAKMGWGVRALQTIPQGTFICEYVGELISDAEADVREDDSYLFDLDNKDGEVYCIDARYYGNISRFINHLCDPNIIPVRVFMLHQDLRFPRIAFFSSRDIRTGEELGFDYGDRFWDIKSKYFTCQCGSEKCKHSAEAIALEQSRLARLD
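Methyltransferase reactions run at room temperature for 2 h (20 nM enzyme, 500 nM biotin-H3K9 peptide, 20 uM SAM) after a 15 min compound preincubation; product detected by AlphaScreen beads and anti-H3K9me1 antibody.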
An asterisk follows results filed as active; [ ] = dose if it differs, or a comment. Calls come from the whole dose curve; as a rule, active = well fitted curve in the direction sought with a large enough effect; inconclusive = small, poorly fitted or top-dose-only effect, or another doubt; inactive = no such curve, though single readings can be large; an effect the other way counts as inactive or inconclusive. Potency is the fitted concentration of half-maximal effect.

NC(=O)c1sc2nc3c(c(-c4ccc(Cl)cc4)c2c1N)CCCC3 was read as GLS inhibitor 3%, BAZ2B inh -4%, HP1b binding inh 41%, JMJD2A Tudor inh 6% and G9a inh 11µM*.
CNC(=O)c1c(NC(=O)c2cc(=O)c3cc(C)c(C)cc3o2)sc2c1CCCC2 was read as GLS inhibitor 0%, BAZ2B inh -8%, HP1b binding inh 11%, JMJD2A Tudor inh 2% and G9a inh 2%[59 µM].
Screening COc1ccc([C@H]2N[C@]3(CCCN(Cc4ccc(C)cc4)C3=O)[C@H]3C(=O)N(Cc4ccccc4)C(=O)[C@@H]23)cc1 returned GLS inhibitor 2%.
For COc1ccc(C2/C(=C(/O)c3ccc(F)cc3)C(=O)C(=O)N2c2ccccn2)cc1OC (stereo not given) the results were GLS inhibitor inconclusive, BAZ2B inh -2%, HP1b binding inh 23%, JMJD2A Tudor inh 18µM* and G9a inh -10%.
Screening Cc1cc(C(=O)CSc2nnnn2C)c(C)n1Cc1ccco1 returned GLS inhibitor -5%, BAZ2B inh 71µM*, HP1b binding inh 11%, JMJD2A Tudor inh inconclusive and G9a inh inconclusive.
`NCCC(=O)Nc1cccc(-c2nn3c(=O)cc(N4CCNCC4)nc3s2)c1` gave JMJD2A Tudor inh -29%.
For O=C1c2sccc2-c2cccc3cccc1c23 the results were GLS inhibitor 10%.
`CCC(C)(C)n1nnnc1C(c1cc2ccc(OC)cc2[nH]c1=O)N1CCc2ccccc21` (stereo not given) gave GLS inhibitor -4%, BAZ2B inh inconclusive, HP1b binding inh -22%, JMJD2A Tudor inh inconclusive and G9a inh 13µM*.
For CC(C)(C)OC(=O)NCc1n[nH]c(=S)n1C1CC1 the results were GLS inhibitor 4%, BAZ2B inh 9%, HP1b binding inh 30%, JMJD2A Tudor inh 28µM* and G9a inh inconclusive.
CCOC(=O)Cc1csc(NC(=O)Cn2c(=O)oc3ccccc32)n1 was read as GLS inhibitor 0%, BAZ2B inh 4%, HP1b binding inh 9%, JMJD2A Tudor inh -20% and G9a inh 24%.
c1ccc2c(c1)CCN(c1nc3ccccc3n3cnnc13)C2 was read as GLS inhibitor -3%, BAZ2B inh -2%, HP1b binding inh 6%, JMJD2A Tudor inh inconclusive and G9a inh 50µM*.
Screening CC(C(=O)N(C)Cc1ccccc1)N1CCN(C/C=C/c2ccccc2)CC1 (stereo not given) returned GLS inhibitor 12%, BAZ2B inh 35µM*, HP1b binding inh inconclusive, JMJD2A Tudor inh 1.6µM* and G9a inh 20µM*.
For O=C(O)c1cc(-c2cc3ccccc3o2)nn1-c1ccccc1 the results were GLS inhibitor 0%, HP1b binding inh 28%, JMJD2A Tudor inh -9% and G9a inh 45µM*.
O=C(CCn1c2c(c3ccccc31)CCCC2)NNC(=O)c1ccccc1C(=O)O was read as GLS inhibitor 18%, BAZ2B inh 71µM*, HP1b binding inh 4% and JMJD2A Tudor inh -28%.
Screening Cc1cc(NC(=O)C(Cl)Cl)cc2c1OCO2 returned GLS inhibitor -16%, HP1b binding inh 11% and JMJD2A Tudor inh -3%.
Screening O=[N+]([O-])c1ccc(NNC(=S)Nc2ccc(F)cc2)cc1 returned GLS inhibitor -22%, BAZ2B inh 45µM*, HP1b binding inh inconclusive, JMJD2A Tudor inh 50µM* and G9a inh inconclusive.
Screening COCCN(C(=O)c1ccc(N(C)S(=O)(=O)c2ccc(C)cc2)cc1)c1c(N)n(CC(C)C)c(=O)[nH]c1=O returned GLS inhibitor 0%, HP1b binding inh 20% and JMJD2A Tudor inh -4%.
`COc1ccc(-c2nc3ncccn3c2Nc2ccccc2)cc1` gave GLS inhibitor -4%, BAZ2B inh -32%, HP1b binding inh 28%, JMJD2A Tudor inh 0% and G9a inh -8%.
